From PubChem BioAssay (NCI)
Compounds without any hit were thinned out: in the full panel of roughly 83,000, 20% have a hit.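 Results are percent growth after 48 hours of single-concentration exposure. 100 means growth as in untreated cells, lower positive values show inhibition; negative values down to -100 show cell death.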 Unmarked numbers belong to inactive results. Activity calls are given as the source filed them. How the source made its calls: active means growth percent below 10; inactive means the rest.

tested on: SF-295 CNS; assay: NCI-60 one-dose screen, 48 h (100 = growth as untreated, 0 = no growth, -100 = all killed); details: 10 µM unless noted

In order of rising growth:
1. CCN(CC)c1ccc(/C=N/NC(=O)c2ccc(NS(C)(=O)=O)cc2)cc1  11.4%
2. CCOC(=O)Nc1ccc2c(ccn2C(=O)c2cccc(F)c2)c1  19.6%
3. CCCc1cc2cc(-n3nc(CC)c4c3CC(C)(C)CC4=O)cc(NC3CCC(O)CC3)c2c(=O)[nH]1 (stereo not given)  28.5%
4. Cc1ccc(-c2nc(SCC(=O)c3ccccc3)nc(Nc3ccc(S(N)(=O)=O)cc3)c2C#N)cc1  36.7%
5. N/C(=N\C(N)=N\c1nc2ccccc2s1)c1ccc(Cl)cc1  44.5%
6. O=C(CCCCCCNC(=O)c1csc(Br)n1)NO  52%
7. C#Cc1nc(/C=C\CCCCCCC(=O)NO)cs1  65.3%
8. Cc1cc2nc(C(Cl)Cl)nc(-c3ccc(S(=O)(=O)N(C)C)cc3)n2n1  66.3%
9. CN(C)CC(=O)Nc1nc(-c2cccc(NS(=O)(=O)c3cccc4c(N(C)C)cccc34)c2)cs1  70.4%
10. O=C(CSc1nnc(-c2cccs2)n1-c1ccccc1)Nc1ccccc1F  83.2%
11. O=C(CSc1nc2ccccc2c(=O)n1-c1ccccc1)N/N=C/c1ccc(Oc2ccc(Cl)cc2)cc1  83.8%
12. O=S(=O)(NCCCNc1nccc(-c2[nH]c(-c3ccccc3)nc2-c2ccc(F)c(O)c2)n1)c1cccc(F)c1  85.2%
13. NS(=O)(=O)c1cccc(Nc2nc(SCC(=O)c3ccc(Cl)cc3)nc3c2CCC3)c1  93.1%
14. Cc1csc(/N=C(N)/N=C(\N)c2cccc(Br)c2)n1  94.1%
15. COc1ccc(NC2=C(Br)C(=O)C(C)=C(C)C2=O)cc1OC  94.4%
16. CCCC/C(=C\c1ccc(O)c(O)c1)C(=O)NC(Cc1ccccc1)C(=O)C(=O)NCCc1ccc(OC)cc1 (stereo not given)  97.8%
17. O=C1C(SCc2ccccc2)=C(Cl)CN1c1ccccc1  97.8%
18. CN1c2ccccc2Sc2cc(/C=N/Nc3ccnc4cc(Cl)ccc34)ccc21  98.7%
19. Cn1ncc2c(C(=O)c3ccc(F)cc3)nc(C(C)(C)C)nc21  99.6%
20. CC(=O)N1N=C(c2cc3ccccc3oc2=O)CC1c1cn(-c2ccccc2)nc1-c1ccc(C)cc1 (stereo not given)  100%
21. Cc1ccc(CSC2=C(Cl)CN(c3ccc(Cl)cc3)C2=O)cc1  101%
22. Cc1cccc(N2CCN(C3=C(Cl)C(=O)c4ncccc4C3=O)CC2)c1  101%
23. N#Cc1nc(-c2ccccc2)oc1N1CCC(C2(C(F)(F)F)N=N2)CC1  101%
24. NS(=O)(=O)c1ccc(CCn2c(-c3ccc(C(=O)O)cc3)nc(-c3ccccc3)c2-c2ccccc2)cc1  101%
25. Cc1[nH]c(C(=O)Nc2ccccc2OCc2cccc(C(=O)NCCN)c2)cc1Cl  101%
26. Nc1cc(C(=O)N/N=C\c2ccc(OC(F)F)c(OC3CCCC3)c2)nn1CC(O)c1ccccc1 (stereo not given)  101%
27. CCS(=O)(=O)Nc1ccc(C(=O)CC2(O)C(=O)Nc3ccccc32)cc1 (stereo not given)  102%
28. O=C(/C=C/Nc1ccc(S(=O)(=O)Nc2ncccn2)cc1)c1ccc(N=Cc2c(O)[nH]c3ccccc23)cc1  105%
29. COc1cccc(N2CCN(C3=C(Cl)C(=O)c4ncccc4C3=O)CC2)c1  110%

For Cc1ccc(C)c(NC2=C(Cl)C(=O)c3nc(C)ccc3C2=O)c1, the growth was -24.1% (active).
With CC(C)(C)c1cc(NC(=O)Nc2ccc(-c3cn4c5c(sc4n3)CCc3cn(CCCN4CCCCC4)cc3-5)cc2)no1 the growth was -53.6% (active).
With CCCCCCNC(=O)Oc1ccc(/C(=C(/C)c2ccc(OC)cc2)c2ccc(OCCN3CCCCCC3)cc2)cc1 the growth was -41.3% (active).
For O=C(CCCCCCNC(=O)C(O)(O)C(F)(F)F)Nc1ccc(Cl)cc1, the growth was 0.336% (active).
Nn1c(=O)n(-c2cccc(C(F)(F)F)c2)c(=O)c2cc(-c3ccc(F)cc3F)ccc21 was tested, and the growth was -4.06% (active).
Cc1ccc(C(=O)Nc2ccc(CNCCN3CCOCC3)c(C(F)(F)F)c2)cc1C#Cc1cnc2cccnn12 was tested, and the growth was -24.7% (active).
With COc1cc2c3c(cc4c5c(ccc4c3c1OC)OCO5)N(CCN(C)C)C2=O the growth was -16.8% (active).
Cc1ccc2c(n1)C(=O)C(Cl)=C(Nc1cccc(C)c1C)C2=O was tested, and the growth was -52.6% (active).
With COc1cccc2c1[C@H](OC)[C@]13O[C@@]1(C2=O)[C@H](O)[C@H](C)[C@@](O)(C(=O)[C@@H]1O[C@H]1C)[C@@H]3O the growth was -21.8% (active).
In the case of O=C(CCCCCCNC(=O)C(O)(O)C(F)(F)F)Nc1ncc(-c2ccccc2)s1, the growth was -35.1% (active).
NC(=O)c1c(NC(=O)c2ccc(C(F)(F)F)cc2)sc2c1CCC(=O)C2 was tested, and the growth was 4.24% (active).

tested on: SF-539 CNS; assay: as above; details: 10 µM unless noted

In order of rising growth:
1. O=C(CCCCCCNC(=O)C(O)(O)C(F)(F)F)Nc1ncc(-c2ccccc2)s1  13.9%
2. Cc1ccc(-c2nc(SCC(=O)c3ccccc3)nc(Nc3ccc(S(N)(=O)=O)cc3)c2C#N)cc1  18.3%
3. CCN(CC)c1ccc(/C=N/NC(=O)c2ccc(NS(C)(=O)=O)cc2)cc1  18.6%
4. Nn1c(=O)n(-c2cccc(C(F)(F)F)c2)c(=O)c2cc(-c3ccc(F)cc3F)ccc21  19.4%
5. O=C(CCCCCCNC(=O)C(O)(O)C(F)(F)F)Nc1ccc(Cl)cc1  28.6%
6. O=C(CCCCCCNC(=O)c1csc(Br)n1)NO  36.7%
7. O=C(CSc1nc2ccccc2c(=O)n1-c1ccccc1)N/N=C/c1ccc(Oc2ccc(Cl)cc2)cc1  68.5%
8. Cc1cc2nc(C(Cl)Cl)nc(-c3ccc(S(=O)(=O)N(C)C)cc3)n2n1  69.4%
9. O=C(CSc1nnc(-c2cccs2)n1-c1ccccc1)Nc1ccccc1F  87.9%
10. NS(=O)(=O)c1cccc(Nc2nc(SCC(=O)c3ccc(Cl)cc3)nc3c2CCC3)c1  88.3%
11. CC(=O)N1N=C(c2cc3ccccc3oc2=O)CC1c1cn(-c2ccccc2)nc1-c1ccc(C)cc1 (stereo not given)  90.1%
12. CCCC/C(=C\c1ccc(O)c(O)c1)C(=O)NC(Cc1ccccc1)C(=O)C(=O)NCCc1ccc(OC)cc1 (stereo not given)  91.6%
13. Cc1cccc(N2CCN(C3=C(Cl)C(=O)c4ncccc4C3=O)CC2)c1  92.1%
14. Cc1csc(/N=C(N)/N=C(\N)c2cccc(Br)c2)n1  92.6%
15. CN(C)CC(=O)Nc1nc(-c2cccc(NS(=O)(=O)c3cccc4c(N(C)C)cccc34)c2)cs1  93.3%
16. COc1cccc(N2CCN(C3=C(Cl)C(=O)c4ncccc4C3=O)CC2)c1  93.8%
17. O=C1C(SCc2ccccc2)=C(Cl)CN1c1ccccc1  95%
18. N/C(=N\C(N)=N\c1nc2ccccc2s1)c1ccc(Cl)cc1  95.4%
19. CCS(=O)(=O)Nc1ccc(C(=O)CC2(O)C(=O)Nc3ccccc32)cc1 (stereo not given)  96.1%
20. Cn1ncc2c(C(=O)c3ccc(F)cc3)nc(C(C)(C)C)nc21  97.1%
21. Cc1[nH]c(C(=O)Nc2ccccc2OCc2cccc(C(=O)NCCN)c2)cc1Cl  97.2%
22. Nc1cc(C(=O)N/N=C\c2ccc(OC(F)F)c(OC3CCCC3)c2)nn1CC(O)c1ccccc1 (stereo not given)  98.6%
23. NS(=O)(=O)c1ccc(CCn2c(-c3ccc(C(=O)O)cc3)nc(-c3ccccc3)c2-c2ccccc2)cc1  99.1%
24. N#Cc1nc(-c2ccccc2)oc1N1CCC(C2(C(F)(F)F)N=N2)CC1  99.2%
25. COc1ccc(NC2=C(Br)C(=O)C(C)=C(C)C2=O)cc1OC  101%
26. O=C(/C=C/Nc1ccc(S(=O)(=O)Nc2ncccn2)cc1)c1ccc(N=Cc2c(O)[nH]c3ccccc23)cc1  102%
27. Cc1ccc(CSC2=C(Cl)CN(c3ccc(Cl)cc3)C2=O)cc1  103%
28. CN1c2ccccc2Sc2cc(/C=N/Nc3ccnc4cc(Cl)ccc34)ccc21  103%
29. O=S(=O)(NCCCNc1nccc(-c2[nH]c(-c3ccccc3)nc2-c2ccc(F)c(O)c2)n1)c1cccc(F)c1  103%

For Cc1ccc(C)c(NC2=C(Cl)C(=O)c3nc(C)ccc3C2=O)c1, the growth was -95.1% (active).
With CC(C)(C)c1cc(NC(=O)Nc2ccc(-c3cn4c5c(sc4n3)CCc3cn(CCCN4CCCCC4)cc3-5)cc2)no1 the growth was -92.1% (active).
C#Cc1nc(/C=C\CCCCCCC(=O)NO)cs1 was tested, and the growth was -81.3% (active).
CCCc1cc2cc(-n3nc(CC)c4c3CC(C)(C)CC4=O)cc(NC3CCC(O)CC3)c2c(=O)[nH]1 (stereo not given) was tested, and the growth was 4.55% (active).
For CCCCCCNC(=O)Oc1ccc(/C(=C(/C)c2ccc(OC)cc2)c2ccc(OCCN3CCCCCC3)cc2)cc1, the growth was -59% (active).
For CCOC(=O)Nc1ccc2c(ccn2C(=O)c2cccc(F)c2)c1, the growth was 0.0722% (active).
With Cc1ccc(C(=O)Nc2ccc(CNCCN3CCOCC3)c(C(F)(F)F)c2)cc1C#Cc1cnc2cccnn12 the growth was -69.3% (active).
In the case of COc1cc2c3c(cc4c5c(ccc4c3c1OC)OCO5)N(CCN(C)C)C2=O, the growth was -58.4% (active).
In the case of Cc1ccc2c(n1)C(=O)C(Cl)=C(Nc1cccc(C)c1C)C2=O, the growth was -55.9% (active).
COc1cccc2c1[C@H](OC)[C@]13O[C@@]1(C2=O)[C@H](O)[C@H](C)[C@@](O)(C(=O)[C@@H]1O[C@H]1C)[C@@H]3O was tested, and the growth was -29% (active).
NC(=O)c1c(NC(=O)c2ccc(C(F)(F)F)cc2)sc2c1CCC(=O)C2 was tested, and the growth was -74.3% (active).
